Several values for one entry are separate records, joined by “and”; a condition that tells them apart may be missing. Identical values can stand only once.

As usually defined, the inhibition is the drop in the measured response relative to a control, in per cent.

Assay [1] has as its target 5'-AMP-activated protein kinase catalytic subunit alpha-2 (Homo sapiens) (UniProt P54646). The note with it: at 1 µM.
In assay [2] the target is T1, NUAK family SNF1-like kinase 1 (Homo sapiens) (UniProt O60285).
T1 sequence (whole entry): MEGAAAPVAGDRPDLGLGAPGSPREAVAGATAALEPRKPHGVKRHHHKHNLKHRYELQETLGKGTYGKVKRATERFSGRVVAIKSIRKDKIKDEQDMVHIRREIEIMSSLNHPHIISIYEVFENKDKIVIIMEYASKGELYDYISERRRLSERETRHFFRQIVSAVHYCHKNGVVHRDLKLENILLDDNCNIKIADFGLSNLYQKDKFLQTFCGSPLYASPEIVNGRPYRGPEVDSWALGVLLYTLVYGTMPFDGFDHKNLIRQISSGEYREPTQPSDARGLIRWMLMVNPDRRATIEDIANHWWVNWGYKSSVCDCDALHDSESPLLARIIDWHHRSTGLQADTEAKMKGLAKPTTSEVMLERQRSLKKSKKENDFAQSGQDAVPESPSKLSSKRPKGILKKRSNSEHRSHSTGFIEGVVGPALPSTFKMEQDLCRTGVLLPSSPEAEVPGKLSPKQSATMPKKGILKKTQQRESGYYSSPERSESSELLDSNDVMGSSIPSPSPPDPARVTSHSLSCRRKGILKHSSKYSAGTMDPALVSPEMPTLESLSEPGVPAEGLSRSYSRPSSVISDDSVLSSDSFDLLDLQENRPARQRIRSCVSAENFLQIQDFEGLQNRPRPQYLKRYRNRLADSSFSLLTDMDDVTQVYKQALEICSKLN
The note with it: at 0.1 µM.

Assay [3] has as its target T1, NUAK family SNF1-like kinase 1 (Homo sapiens). The note with it: at 1 µM.
Assay [4] has as its target T2, Serine/threonine-protein kinase BRSK1 (Homo sapiens) (UniProt Q8TDC3).
T2 sequence (whole entry): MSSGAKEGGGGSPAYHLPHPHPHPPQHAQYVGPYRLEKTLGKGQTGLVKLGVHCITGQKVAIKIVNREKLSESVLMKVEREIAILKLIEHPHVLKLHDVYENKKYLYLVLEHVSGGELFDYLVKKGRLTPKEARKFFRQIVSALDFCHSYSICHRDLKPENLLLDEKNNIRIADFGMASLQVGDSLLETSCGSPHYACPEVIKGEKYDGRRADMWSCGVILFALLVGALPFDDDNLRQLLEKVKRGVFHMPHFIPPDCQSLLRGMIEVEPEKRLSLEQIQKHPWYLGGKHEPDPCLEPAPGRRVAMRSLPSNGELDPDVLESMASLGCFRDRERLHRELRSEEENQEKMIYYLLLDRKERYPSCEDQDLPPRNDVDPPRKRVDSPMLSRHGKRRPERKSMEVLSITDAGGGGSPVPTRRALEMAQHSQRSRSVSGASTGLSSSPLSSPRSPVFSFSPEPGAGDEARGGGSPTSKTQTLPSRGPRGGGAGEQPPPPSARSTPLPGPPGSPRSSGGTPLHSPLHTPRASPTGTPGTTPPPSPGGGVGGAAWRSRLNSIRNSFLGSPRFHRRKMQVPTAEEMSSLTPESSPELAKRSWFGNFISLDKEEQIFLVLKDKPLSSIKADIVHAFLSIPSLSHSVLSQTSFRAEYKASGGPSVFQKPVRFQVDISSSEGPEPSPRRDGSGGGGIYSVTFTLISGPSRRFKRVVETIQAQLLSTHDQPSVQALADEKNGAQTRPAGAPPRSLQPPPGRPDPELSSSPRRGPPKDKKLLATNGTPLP
The note with it: at 0.1 µM.

Assay [5] addresses T2, Serine/threonine-protein kinase BRSK1 (Homo sapiens). The note with it: at 1 µM.
Assay [6] addresses T3, Serine/threonine-protein kinase BRSK2 (Homo sapiens) (UniProt Q8IWQ3).
T3 sequence (whole entry): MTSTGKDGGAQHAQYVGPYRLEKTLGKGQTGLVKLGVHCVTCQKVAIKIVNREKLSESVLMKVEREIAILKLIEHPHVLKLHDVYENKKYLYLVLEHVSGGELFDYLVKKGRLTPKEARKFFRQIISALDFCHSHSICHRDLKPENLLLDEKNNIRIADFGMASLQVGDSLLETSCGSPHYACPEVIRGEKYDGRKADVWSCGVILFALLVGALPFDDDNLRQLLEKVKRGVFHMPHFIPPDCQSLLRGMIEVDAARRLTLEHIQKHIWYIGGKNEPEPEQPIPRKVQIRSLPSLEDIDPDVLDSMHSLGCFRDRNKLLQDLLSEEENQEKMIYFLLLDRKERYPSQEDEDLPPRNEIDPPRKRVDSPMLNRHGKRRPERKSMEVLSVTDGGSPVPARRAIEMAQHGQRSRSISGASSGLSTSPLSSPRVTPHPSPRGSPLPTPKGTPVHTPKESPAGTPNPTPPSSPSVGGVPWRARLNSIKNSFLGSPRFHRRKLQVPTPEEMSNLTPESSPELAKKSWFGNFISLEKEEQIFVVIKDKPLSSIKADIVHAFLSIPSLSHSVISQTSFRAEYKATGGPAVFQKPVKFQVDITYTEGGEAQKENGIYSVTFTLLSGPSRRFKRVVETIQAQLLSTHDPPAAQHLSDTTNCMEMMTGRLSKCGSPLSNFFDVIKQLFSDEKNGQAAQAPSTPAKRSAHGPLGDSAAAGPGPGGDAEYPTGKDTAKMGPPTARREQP
The note with it: at 0.1 µM.

Assay [7] has as its target T3, Serine/threonine-protein kinase BRSK2 (Homo sapiens). The note with it: at 1 µM.
The target of assay [8] is Calcium/calmodulin-dependent protein kinase type 1D (Homo sapiens) (UniProt Q8IU85). The note with it: at 0.1 µM.
Assay [9] has the same target. The note with it: at 1 µM.
For assay [10], the target named is Calcium/calmodulin-dependent protein kinase type II subunit alpha (Homo sapiens) (UniProt Q9UQM7). The note with it: at 0.1 µM.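 Note: reported values are averages (mean inhibition of CAMK2A).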
Sequence of Calcium/calmodulin-dependent protein kinase type II subunit alpha (Homo sapiens) (Q9UQM7 whole entry): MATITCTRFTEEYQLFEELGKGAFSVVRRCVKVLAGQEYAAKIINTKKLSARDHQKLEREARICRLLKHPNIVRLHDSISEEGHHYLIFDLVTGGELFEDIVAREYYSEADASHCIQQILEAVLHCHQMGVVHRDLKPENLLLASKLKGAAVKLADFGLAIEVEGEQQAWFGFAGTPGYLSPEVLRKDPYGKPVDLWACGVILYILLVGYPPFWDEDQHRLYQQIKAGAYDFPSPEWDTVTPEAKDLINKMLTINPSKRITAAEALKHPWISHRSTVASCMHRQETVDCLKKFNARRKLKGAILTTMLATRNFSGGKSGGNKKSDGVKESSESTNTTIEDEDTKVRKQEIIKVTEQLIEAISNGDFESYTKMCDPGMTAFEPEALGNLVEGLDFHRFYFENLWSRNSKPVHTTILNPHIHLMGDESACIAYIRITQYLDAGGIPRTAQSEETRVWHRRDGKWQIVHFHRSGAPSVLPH

Sequence of Calcium/calmodulin-dependent protein kinase type 1D (Homo sapiens) (Q8IU85 whole entry, looked up): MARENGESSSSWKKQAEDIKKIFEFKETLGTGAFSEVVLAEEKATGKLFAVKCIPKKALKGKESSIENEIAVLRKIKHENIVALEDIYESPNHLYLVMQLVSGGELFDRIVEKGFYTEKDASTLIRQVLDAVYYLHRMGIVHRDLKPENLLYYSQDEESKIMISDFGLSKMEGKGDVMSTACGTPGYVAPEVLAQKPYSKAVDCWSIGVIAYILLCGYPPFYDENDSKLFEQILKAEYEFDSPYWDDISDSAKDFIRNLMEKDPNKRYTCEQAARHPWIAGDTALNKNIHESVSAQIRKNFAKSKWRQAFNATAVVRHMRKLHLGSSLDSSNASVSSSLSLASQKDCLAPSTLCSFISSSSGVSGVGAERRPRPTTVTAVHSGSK
Sequence of 5'-AMP-activated protein kinase catalytic subunit alpha-2 (Homo sapiens) (P54646 whole entry, looked up): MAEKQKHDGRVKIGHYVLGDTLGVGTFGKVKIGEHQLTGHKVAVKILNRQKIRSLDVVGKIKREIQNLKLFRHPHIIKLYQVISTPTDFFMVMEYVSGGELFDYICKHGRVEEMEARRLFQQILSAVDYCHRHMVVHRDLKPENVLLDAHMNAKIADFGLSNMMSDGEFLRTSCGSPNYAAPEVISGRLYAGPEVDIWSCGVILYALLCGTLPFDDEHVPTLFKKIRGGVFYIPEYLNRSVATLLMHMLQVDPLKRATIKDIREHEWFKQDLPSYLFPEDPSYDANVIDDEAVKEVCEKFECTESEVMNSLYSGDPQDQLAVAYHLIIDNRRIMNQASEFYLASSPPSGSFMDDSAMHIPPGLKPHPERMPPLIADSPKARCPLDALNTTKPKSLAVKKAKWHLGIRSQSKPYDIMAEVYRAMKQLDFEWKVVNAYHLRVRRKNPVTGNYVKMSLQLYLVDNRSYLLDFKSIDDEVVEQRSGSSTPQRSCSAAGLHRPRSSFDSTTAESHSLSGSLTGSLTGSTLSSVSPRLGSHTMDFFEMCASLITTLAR

`c1cnn2ncc(-c3ccnc(NCCCN4CCOCC4)n3)c2c1`: the inhibition in assay [1] is 2.36%; in [2] it was -0.66%; in [3] it was 0.6%; in assay [4], 0.82%; in assay [5] it was 1.97%; in [6], 1.69%. The inhibition in assay [7] is 1.28%; in [8], -0.6%; in assay [9] it was -0.17%; in [10], 2.86%.

Consider `CC1(C)CC(n2cnc(-c3ccc(F)cc3)c2-c2ccnc(N)n2)CC(C)(C)N1`, for which the inhibition amounted to 0.53% in [1]; 0.87% in assay [2]; 1.37% in assay [3]; 1.5% in assay [4]; 4.7% in assay [5]; 1.41% in assay [6]. Moreover, the inhibition in [7] is 5.87%; in assay [8], -0.53%; in assay [9], 2.41%; in assay [10] it was -2.87%.

Consider `CC1=C(C(=O)Nc2ccc3[nH]nc(C)c3c2)C(c2ccc(C(F)(F)F)cc2)CC(=O)N1` (stereo not given), for which the inhibition in assay [1] was 7.41%; in assay [2], 6.8%; in [3], 31.1%; in assay [4], 4.32%; in assay [5], 21.3%; in [6], 6.42%. The inhibition came out at 32.6% in [7], 0.54% in [8], 2.58% in assay [9] and 1.45% in [10].

Regarding `COc1ccc2ncn(-c3cc(O[C@H](C)c4ccccc4C(F)(F)F)c(C(N)=O)s3)c2c1`, the inhibition in [1] worked out at 2.72%; in assay [2], 5.12%; in assay [3], 43.5%; in assay [4], 2.49%; in assay [5] it was 25.8%; in assay [6], 6.06%. Moreover, the inhibition in [7] was 36.5%; in [8] it was 0.14%; in assay [9], 1.96%; in [10] it was -1.63%.

As for `Fc1ccc(Nc2nccc(-c3c(-c4ccc(C(F)(F)F)cc4)nn4ncccc34)n2)cc1F`, the inhibition is 3.75% in assay [1]; 2.79% in [2]; 1.57% in assay [3]; 2.38% in assay [4]; 1.19% in assay [5]; 1.46% in assay [6]. In addition, the inhibition in assay [7] is 0.71%; in assay [8] it was -0.76%; in [9], 1.66%; in assay [10], 3.04%.

With `COc1cc(Nc2ncc(-c3ccccc3)o2)cc(OC)c1`, the inhibition in [1] is 8.23%; in assay [2], 5.89%; in assay [3], 32.7%; in assay [4], -1.27%; in assay [5], 8.79%; in [6] it was 2.68%. The inhibition is 7.23% in [7], -0.33% in [8], -0.66% in assay [9] and 2.98% in assay [10].

On to `Cc1nnc(-c2cccc(-c3ccc(C(=O)NCC4CC4)cc3)c2)o1`, for which the inhibition is 4.4% in [1]; 3.1% in [2]; 2.61% in [3]; 0.57% in assay [4]; 2.35% in assay [5]; 6.6% in [6]. Besides, the inhibition in [7] is 3.96%; in assay [8], -0.22%; in assay [9] it was 0.22%; in assay [10] it was 5.78%.

On to `CNC(=O)c1sc(-n2cnc3cc(OC)c(OC)cc32)cc1OCc1ccccc1C(F)(F)F`, for which the inhibition is -1.59% in assay [1]; 0.7% in assay [2]; 6.22% in assay [3]; 0.35% in [4]; 4.45% in assay [5]; 4.29% in assay [6]. Further, the inhibition in [7] is 4.88%; in assay [8], 0.71%; in assay [9] it was -0.22%; in assay [10], 2.98%.

As for `N#Cc1cccc(Nc2ncc(-c3ccccc3)o2)c1`, the inhibition in assay [1] is 1.61%; in assay [2] it was 0.75%; in [3], 7.37%; in assay [4], -1.88%; in assay [5], 1.82%; in assay [6], 0.65%. The inhibition in assay [7] is 5%; in assay [8], -1.6%; in assay [9], -1.52%; in assay [10] it was 1.87%.

As to `CS(=O)(=O)CCNCc1ccc(-c2ccc3ncnc(Nc4ccc(OCc5cccc(C(F)(F)F)c5)cc4)c3c2)o1`, the inhibition in [1] amounted to 3.3%; in assay [2], 0.13%; in assay [3], 6.75%; in assay [4], 4%; in assay [5], 4.04%; in [6], 4.95%. The inhibition in assay [7] was 9.19%; in [8], -0.93%; in assay [9], 0.88%; in assay [10], 1.38%.

Consider `COC(=O)Nc1nc2ccc(Oc3ccc(NC(=O)Nc4cc(C(F)(F)F)ccc4F)cc3)cc2s1`, for which the inhibition in assay [1] was 1.67%; in [2], -0.54%; in assay [3], -3.55%; in assay [4], -0.58%; in assay [5], 0.34%; in [6], -0.27%. Moreover, the inhibition in assay [7] is 0.24%; in [8] it was 0.5%; in [9], 2.93%; in [10], -0.9%.

For the compound `O=C1Nc2ccccc2/C1=C1\CCc2cc(O)ccc21`, the inhibition in [1] amounted to 14.3%; in assay [2], 16.2%; in assay [3] it was 60.8%; in assay [4] it was 3.95%; in assay [5] it was 16.9%; in assay [6], 5.82%. The inhibition in [7] stood at 20.1%; in assay [8], 1.02%; in assay [9], 3.43%; in assay [10], 3.85%.

For the compound `c1ccc(-c2n[nH]cc2-c2ccnc(-c3ccc(OCCn4ccnc4)cc3)c2)nc1`, the inhibition in assay [1] was 1.29%; in assay [2] it was -0.74%; in [3], 7.14%; in assay [4], 0.8%; in assay [5], 1.98%; in assay [6] it was 0.62%. For the same compound, the inhibition in [7] was 4.44%; in assay [8], -0.08%; in assay [9], 0.91%; in [10], -3.32%.

For `O=C(O[C@H]1CN[C@H](C#Cc2cc3ncnc(Nc4ccc(OCc5cccc(F)c5)c(Cl)c4)c3s2)C1)N1CCOCC1`, the inhibition in assay [1] was 2.14%; in assay [2] it was 0.4%; in assay [3], 0.97%; in [4] it was -0.35%; in assay [5] it was 1.81%; in assay [6], 2.06%. For the same compound, the inhibition in assay [7] is 3.32%; in [8] it was -0.02%; in [9], -0.12%; in assay [10] it was 2.9%.

On to `Nc1nonc1-c1nc2cnccc2n1C1CC1`, for which the inhibition in assay [1] is 7.08% and 5.85%; in assay [2], 5% and 1.55%; in assay [3], 13.1% and 10.2%; in assay [4] it was 5.76% and 4.57%; in assay [5], 21.7% and 18.1%; in assay [6], 8.42% and 4.02%. Also, the inhibition in [7] was 27.9% and 27.1%; in [8], 0.19% and 0.41%; in [9], 1.1% and 0.69%; in [10], 4.16% and 0.57%.

On to `Cc1cc(O)cc(C)c1/C=C/c1cncc(C(=O)OC(C)(C)C)c1`, for which the inhibition in assay [1] was 4.01%; in assay [2], 1.92%; in [3], 4.1%; in assay [4] it was 0.6%; in assay [5], 5.15%; in assay [6], 2.26%. The inhibition is 3.54% in assay [7], -0.01% in assay [8], 1.19% in assay [9] and 1.37% in [10].

Values taken from ChEMBL document CHEMBL1961873, “Compounds: GSK PKIS; Assays: Nanosyn kinase panel” (2012).
